Measurements from PubChem BioAssay AID1159580 (chemical genetic matrix, 2015).
Hit rate of the full screen: of about 5,500 compounds, about 2,000 (36%) were called active. Roughly 18% stayed inconclusive and do not appear here. Rule as the data show it: active = normalized growth mostly below about 0.91 (no sharp cut-off); inconclusive = no clear call, values can overlap the other calls; inactive = mostly above about 0.92. This is one part of the list.

Assay: chemical genetic growth profiling, strain panel (AID 1159580);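 also: tested at 20 µM; growth read once vehicle control cultures reached saturation at 30 °C; 1 = growth at the plate median or of vehicle wells; lower values mean less growth of the strain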
Conditions: S. cerevisiae deletion strains, growth OD

Measured: normalized growth

CO/N=C(\C(=O)NC1C(=O)N2C(C(=O)OC(C)OC(C)=O)=C(COC(N)=O)CSC12)c1ccco1 (stereo unspecified)
inactive: locus YAL021C, strain ccr4, hits give low values 0.994 | locus YAL026C, strain drs2, hits give low values 0.996 | locus YAL030W, strain snc1, hits give low values 0.998 | locus YBL061C, strain skt5, hits give low values 0.992 | locus YBR009C, strain hhf1, hits give low values 0.994 | locus YBR023C, strain chs3, hits give low values 0.988 | locus YBR171W, strain sec66, hits give low values 0.983 | locus YBR231C, strain swc5, hits give low values 1 | locus YBR279W, strain paf1, hits give low values 0.991 | locus YCL011C, strain gbp2, hits give low values 0.997 | locus YCL016C, strain dcc1, hits give low values 0.985 | locus YCL061C, strain MRC1, hits give low values 0.99 | locus YCL069W, strain vba3, hits give low values 0.989 | locus YCR088W, strain abp1, hits give low values 0.994 | locus YDL005C, strain med2, hits give low values 0.985 | locus YDL040C, strain nat1, hits give low values 0.995 | locus YDR001C, strain nth1, hits give low values 1 | locus YDR069C, strain doa4, hits give low values 0.994 | locus YDR137W, strain rgp1, hits give low values 0.996 | locus YDR159W, strain sac3, hits give low values 0.996 | locus YDR195W, strain ref2 0.985 | locus YDR297W, strain sur2, hits give low values 1 | locus YDR334W, strain swr1, hits give low values 1 | locus YDR335W, strain msn5, hits give low values 0.996 | locus YDR392W, strain spt3, hits give low values 0.993 | locus YEL003W, strain gim4, hits give low values 0.998 | locus YEL037C, strain rad23, hits give low values 0.997 | locus YEL061C, strain CIN8 (second series), hits give low values 0.999 | locus YER015W, strain faa2, hits give low values 1 | locus YER016W, strain bim1, hits give low values 0.99 | locus YER111C, strain swi4, hits give low values 0.986 | locus YER155C, strain BEM2 (second series), hits give low values 0.991 | locus YFR010W, strain ubp6, hits give low values 0.998 | locus YGL167C, strain pmr1, hits give low values 0.989 | locus YGL173C, strain kem1, hits give low values 0.985 | locus YGL227W, strain vid30, hits give low values 0.981 | locus YGL240W, strain doc1, hits give low values 1.01 | locus YGL253W, strain hxk2, hits give low values 1 | locus YHR013C, strain ard1, hits give low values 0.998 | locus YHR027C, strain rpn1, hits give low values 0.994 | locus YHR030C, strain SLT2, hits give low values 1.03 | locus YHR079C, strain IRE1, hits give low values 1.05 | locus YHR142W, strain chs7, hits give low values 0.99 | locus YJL092W, strain hpr5, hits give low values 0.993 | locus YJL095W, strain BCK1 (second series), hits give low values 0.997 | locus YJL095W, strain BCK1, hits give low values 1.01 | locus YJL115W, strain asf1, hits give low values 0.996 | locus YJL129C, strain trk1, hits give low values 0.987 | locus YJL154C, strain vps35, hits give low values 1.01 | locus YJL164C, strain tpk1, hits give low values 0.996 | locus YJL166W, strain qcr8, hits give low values 0.996 | locus YJL187C, strain SWE1, hits give low values 1 | locus YJR066W, strain TOR1, hits give low values 0.989 | locus YKL160W, strain elf1, hits give low values 0.997 | locus YKR026C, strain gcn3, hits give low values 0.983 | locus YKR091W, strain srl3, hits give low values 0.998 | locus YLL001W, strain dnm1, hits give low values 0.981 | locus YLL026W, hits give low values 0.991 | locus YLL041C, strain sdh2, hits give low values 0.993 | locus YLR027C, strain aat2, hits give low values 0.992 | locus YLR113W, strain HOG1, hits give low values 1 | locus YLR221C, strain rsa3, hits give low values 0.995 | locus YLR258W, strain gsy2, hits give low values 0.995 | locus YLR262C, strain YPT6 (second series), hits give low values 0.985 | locus YLR320W, strain mms22, hits give low values 0.986 | locus YLR342W, strain FKS1, hits give low values 0.988 | locus YLR357W, strain rsc2, hits give low values 1.02 | locus YLR370C, strain arc18, hits give low values 0.987 | locus YLR384C, strain iki3, hits give low values 1 | locus YML120C, strain ndi1, hits give low values 0.996 | locus YMR058W, strain fet3, hits give low values 0.996 | locus YMR125W, strain sto1, hits give low values 0.985 | locus YMR129W, hits give low values 0.995 | locus YMR205C, strain PFK2, hits give low values 0.991 | locus YMR231W, strain pep5, hits give low values 0.989 | locus YNL071W, strain lat1, hits give low values 1 | locus YNL183C, strain NPR1, hits give low values 0.99 | locus YNL209W, strain ssb2, hits give low values 0.995 | locus YNL248C, strain rpa49, hits give low values 0.987 | locus YNL322C, strain KRE1 (second series), hits give low values 0.99 | locus YNR049C, strain mso1, hits give low values 0.992 | locus YOR001W, strain rrp6, hits give low values 0.999 | locus YOR070C, strain gyp1, hits give low values 0.929 | locus YOR080W, strain dia2, hits give low values 1 | locus YOR083W, strain WHI5, hits give low values 0.996 | locus YOR106W, strain vam3, hits give low values 0.988 | locus YOR231W, strain MKK1, hits give low values 1.04 | locus YOR265W, strain rbl2, hits give low values 0.991 | locus YOR270C, strain vph1, hits give low values 1 | locus YOR290C, strain snf2, hits give low values 1 | locus YPL051W, strain arl3, hits give low values 0.999 | locus YPL078C, strain atp4, hits give low values 0.995 | locus YPL106C, strain sse1, hits give low values 0.981 | locus YPL240C, strain hsp82, hits give low values 0.994 | locus YPL256C, strain CLN2, hits give low values 1.07

CO/N=C(/C(=O)N[C@@H]1C(=O)N2C(C(=O)O)=C(CSc3nc(=O)c(O)nn3C)CSC12)c1csc(N)n1 (stereo partly specified)
inactive: locus YAL013W, strain DEP1, hits give low values 1 | locus YAL040C, strain CLN3, hits give low values 1 | locus YCL061C, strain MRC1 (second series), hits give low values 1 | locus YER002W, strain NOP16, hits give low values 1.01 | locus YGR078C, strain PAC10, hits give low values 1.01 | locus YJR075W, strain HOC1, hits give low values 1 | locus YNL175C, strain NOP13, hits give low values 1.01 | locus YNL197C, strain WHI3, hits give low values 1.01 | locus YNL224C, strain SQS1, hits give low values 1 | locus YOR083W, strain WHI5 (second series), hits give low values 1 | locus YPL055C, strain LGE1, hits give low values 1.01
